Measured values reported in the OligoGym collection.

Each sequence was assayed against TMEM231 (assay: pooled miR-30 sensor sort-seq; sequence = guide strand). Conditions: shRNA.
Note: reference of the scale not given here.

Sequence | sensor-assay potency score (higher = more potent)
TTACCATCTCCCAGAATCCTGG | -0.723
TAATCGATAGGAGAAAGTCAGG | -1.54
TCTCTAGTCGAAACGAGCGGGA | -0.413
TTCTTCTCTAGTCGAAACGAGC | -1.58
TAGGCCACCACAGCTCAGCGGC | -1.06
TAAGAAATGACTTCCACAGGGT | 0.705

What follows are sequences tested against TMEM42 in the same assay as above. Conditions: shRNA.

Sequence | sensor-assay potency score (higher = more potent)
TACGCGGTCGCGGACACGGCGC | -1.65
TAGCCCAGGAAGGCCGAGCTGA | -1.22
AATAAGGAACACTCCTCCCCAC | 0.0225
TAGAACACTGCTGCAGCTGCAC | -0.354
TGGATTAGGGTGAGTCCGCAGA | -1.31
TCCATACAGCACATAGCCCAGG | -1.77
TAAACCCATGCTCACCTCGCTG | -1.26
TAGAGTTACATGACTGGCTTTT | -0.949
TAATACATAAGCATGACACAGA | 0.407
AAACCCATGCTCACCTCGCTGC | -0.311
TTGAAAAAGTCACTGTGACAGA | -0.719
TTGAATACGCCCCAAAAGCGGC | -1.46

These sequences were tested against TMEM70 in the same assay as above. Conditions: shRNA.

Sequence | sensor-assay potency score (higher = more potent)
TGGTGAAACACTGTACTCGTTT | -0.765
TTTATTATAAACAAACATCATT | -1.08
TTTTGTAATAAAGTGAAGCAGC | -0.766
TTAACTAACAGTGATTTTGTTT | -0.473
TAACAATCAGTCACTAACGGAA | -0.91
TTAAGAATCGAACATATCCTTC | -0.465
TAGCATTGTAGGTAATGGCTTT | -0.0699
TAAACAAACATCATTCTCTGGA | 0.0797
TTAACAATCAGTCACTAACGGA | -0.588
TACAATCGAATGACATAGCCTT | 0.02
TTTCACACCAAACACTGCTCGG | -0.271
TTTAAGAATCGAACATATCCTT | 0.136

What follows are sequences tested against TMEM8B in the same assay as above. Conditions: shRNA.

Sequence | sensor-assay potency score (higher = more potent)
ATAATTGTGTGTGCGCAGCAGC | -0.93
AAGCACTGCTGTCTCTGTCTGT | -0.532
TGTAGAAGTAGTTGTCCCGGGT | 0.134
TTATCTATGCATGACAGTTTGG | -0.348
TAGCTGGTAACCACAGCCCCGG | -1.14
TAGAAGTGGACAGAGAAGGTGT | 0.765
TGAAGGTGTAGACTGCAGCTTC | -0.202
TCCATGTCGGTCAAGCTGCAGA | -1.7
TAAGATGCAGACACCACCGCAT | 0.345
ATGTAGAAGTAGTTGTCCCGGG | -0.575
